From ChEMBL document CHEMBL4513149, “CO-ADD screening of MMV (CH) - MMV compounds” (2021) come the findings set out here.

SMILES strings stand for the structures. Potency and affinity values are given separately.

The term Inhibition denotes the change of the read-out against control, counted positive when it falls.

In this experiment the test system is Staphylococcus aureus. Particulars: Concentration 20 uM; ASSAY_TEST Inhibition of Bacterial Growth; detection method Absorption (OD600); MEDIA CAMHB; plate type 384well; NBS; CORNING #3640; time 18 hr.
Take `O=C(N[C@H](Cc1ccccc1)C(=O)Nc1ccccc1N1CCOCC1)c1cccs1`: the Inhibition is given as 14.16%.
On to `Cc1nn(C(=O)Nc2cccc(C(F)(F)F)c2)c(C)c1Sc1ncccn1`, for which the Inhibition is on record as 14.85%.
Turning to `CCOc1ccccc1C(=O)Nc1cccc(-c2nc3ncccn3c2C)c1`, the Inhibition was 2.54%.
`CC(C)(C)n1nc(Cc2ccc(F)c(Cl)c2)c2c(N)ncnc21`: the Inhibition was determined as 12.68%.
For the molecule `Cc1cccc(-c2nc(Nc3ccncn3)c3sccc3n2)n1`, the Inhibition is listed as 21.43%.
`CCS(=O)(=O)N(Cc1ccco1)Cc1cc2ccc(C)cc2nc1O`: the Inhibition worked out at 9.79%.
On to `O=C(Cn1ccnc1[N+](=O)[O-])NCc1ccccc1` [BENZNIDAZOLE], for which the Inhibition is reported as 21.81%.
As to `CC1(COc2ccc(N3CCC(Oc4ccc(OC(F)(F)F)cc4)CC3)cc2)Cn2cc([N+](=O)[O-])nc2O1` (stereo not given), the Inhibition came to 13.25%.
For `Cc1ccc2[nH]c(C3CCCNC3)c(-c3ccncc3)c2c1.Cl.Cl` (stereo not given), the Inhibition turned out to be 42.59%.
Then `C[C@H](C(N)=O)N1CCCC[C@H]1c1ccc(OCc2cccc(F)c2)cc1`, with 21.57%; and `COc1ccc2nc(C)cc(OCC(=O)Nc3ccccc3OC)c2c1`, with 18.5%.
Regarding `CC1(C)Cc2c(c(N3CCOCC3)nc3snc(Br)c23)CO1`, the Inhibition is listed as 19.87%.
Regarding `COCC(C)NC(=O)CSc1ncnc2sc(-c3ccccc3)cc12` (stereo not given), the Inhibition was found to be 19.45%.
With `COc1cc(C2=NCCN2)ccc1-n1cc(-c2cccc(C3=NCCN3)c2)nn1.O=CO.O=CO`, the Inhibition is 1.49%.
On to `CC(C)NCC(=O)Nc1cccc(C(=O)Nc2cccc(C(F)(F)F)c2)c1`, for which the Inhibition came to 3.81%.
For the molecule `c1cc(C2=NCCN2)cc(-c2cc(-c3ccc(C4=NCCN4)cc3)no2)c1`, the Inhibition is 5.99%.
In the case of `c1ccc(Oc2ccc(-c3cc(N4CCOCC4)[nH]n3)cc2)cc1`, the Inhibition is 17.8%.
As for `NCC(=O)N1CCn2c(nc(-c3ccccc3)c2Nc2ccc3c(c2)OCO3)C1`, the Inhibition turned out to be 11.35%.
As for `COC(=O)c1cccc2oc(-c3cccc(OC)c3NC(=O)c3cc(-c4ccccc4)on3)nc12`, the Inhibition is 11.44%.
As for `O=C(Nc1nc(-c2ccccn2)cs1)C1CC1c1ccccc1F` (stereo not given), the Inhibition came out at 16.77%.
For `CCCNC(=O)N1CCC2(CC1)CC(=O)c1cc(C)ccc1O2`, the Inhibition was found to be 20.33%.
Consider `CCCCc1ccc(NC(=O)Nc2ccc(O[C@H]3CCCC[C@@H]3N(C)c3ccccc3)c(F)c2)cc1`, for which the Inhibition worked out at 12.12%.
Turning to `O=C(Nc1cccc(Cl)c1)c1cnc(N2CCN(c3ccncc3)CC2)c(Cl)c1`, the Inhibition is recorded as 19.29%.
For `Cl.NCC(c1cccs1)S(=O)(=O)c1ccccc1` (stereo not given), the Inhibition is recorded as 11.05%.
For the molecule `CS(=O)(=O)N1CCC(Cn2nc(Cc3cccc4ccccc34)c3c(N)ncnc32)CC1`, the Inhibition turned out to be 11.53%.
Take `CC(C)(C)c1cc(C(=O)Nc2cccnc2)cc(C(=O)Nc2cccnc2)c1`: the Inhibition is reported as 15.23%.
As to `COc1cccc2c(C)nc(N=C(N)N)nc12.O=C(O)C(F)(F)F.O=C(O)C(F)(F)F`, the Inhibition came to 15.44%.
On to `Cc1ccc(S(=O)(=O)N2CCN(C(=O)c3cc(-c4ccccc4)n[nH]3)CC2)cc1`, for which the Inhibition is given as 1.4%.
`Brc1c(-c2ccc3c(c2)OCO3)nc2ncccn12`: the Inhibition is recorded as 14.85%.
Turning to `Cc1cnc(N2CCN[C@@H](Cc3ccccc3)C2)nc1Oc1ccc(-n2ccnc2)cc1.Cl`, the Inhibition came out at 11.48%.
With `CCC(Sc1nc2ccccc2o1)C(=O)Nc1nnc(C)s1` (stereo not given), the Inhibition is reported as -13.91%.
Then `Cl.NCCCC(N)(C(=O)O)C(F)F.O` (stereo not given) [EFLORNITHINE HYDROCHLORIDE], with 10.2%; and `CCC(C)NC(=O)c1ccc(NC(=O)C2(c3ccccc3)CCCC2)cc1` (stereo not given), with 13.32%.
Then `COc1ccc(-c2cnc3cnc(-c4cccc(OC(C)C)c4)cn23)cc1`, with 6.79%.
In the case of `CN1CCCN(C(c2ccccc2)c2ccc(Cl)cc2)CC1` (stereo not given) [HOMOCHLORCYCLIZINE] it was 14.31%.
